Data published in PubChem BioAssay (Tox21).
Inconclusive results are not listed. Activity calls are given as the source filed them. Unless noted, calls follow the shape of the dose curve; as a rule, active = well fitted curve in the direction sought with a large enough effect in the repeat runs; inconclusive = weak or mixed curves; inactive = no such curve, though single readings can be large; an effect the other way counts as inactive or inconclusive.

Assays:
[1] = molecular target: Luciferin 4-monooxygenase (Photinus pyralis) (UniProt P08659); test: qHTS assay to identify small molecule inhibitors of firefly luciferase (AID 1224835); also: nearly all actives have a fitted effect of over 25% in size
Procedure, shortened: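 Quantitative HTS format; KM concentrations of both substrates. Purified P. pyralis FLuc activity quantified from luminescence images.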

[2] = qHTS assay to identify small molecule agonists of the constitutive androstane receptor (CAR) signaling pathway - cell viability counter screen (AID 1224836); also: nearly all actives have a fitted effect of over 45% in size
Procedure, shortened: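 Compound titrations (15 concentrations) went onto HepG2-CYP2B6-hCAR cells 4 h after seeding, alongside PK11195 at a final 0.75 uM; a 23 h, 37 C/5% CO2 incubation preceded CellTiter-Fluor viability measurement.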

[3] = qHTS assay to identify small molecule antagonists of the constitutive androstane receptor (CAR) signaling pathway - cell viability counter screen (AID 1224837); also: nearly all actives have a fitted effect of over 45% in size
Procedure, shortened: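 Counter screen run in HepG2-CYP2B6-hCAR cells: 4 hr settle, compound titration (15 concentrations) with 50 nM CITCO, 23 hr at 37 C/5% CO2, CellTiter-Fluor fluorescence.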

[4] = qHTS assay to identify small molecule antagonists of the estrogen related receptor signaling pathway with the pleiotropic PPARgamma coactivator (PGC) from Tox21 10K library - cell viability counter screen (AID 1224840; active = well fitted cell-killing curve with a large enough effect in the repeat runs, not every such curve was filed as active; also: nearly all actives have a fitted effect of over 40% in size)
Procedure, shortened: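 Following seeding of 2,000 PGC/ERR cells/well and 6 hours' incubation, test compounds were delivered in DMSO. The plates then sat 17.5 hours at 37 C before a fluorogenic live-cell protease reagent (CellTiter-Fluor) was read after 30 min.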

[5] = molecular target: Thyrotropin receptor (Homo sapiens) (UniProt P16473); test: qHTS assay to identify small molecule agonists of the thyroid stimulating hormone receptor (TSHR) signaling pathway (AID 1224843; calls by dose curve; also: nearly all actives have a fitted effect of over 45% in size)
Procedure, shortened: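 Cell line HEK293 with TSHR; density 800/well. Exposure 30 min RT. Readout HTRF cAMP (cAMP-d2/anti-cAMP-cryptate), 1 h RT before reading.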

[6] = qHTS assay to identify small molecule agonists of the hypoxia (HIF-1) signaling pathway - cell viability counter screen (AID 1224844; calls by dose curve; also: nearly all actives have a fitted effect of over 50% in size)
Procedure, shortened: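 Cells (HRE-bla ME-180, 2,000 per well) sat 5 hrs at 37C, got compound for 17 hrs, were read for CCF4-AM FRET, and were finally lysed with CellTiter-Glo for a 30 min room-temperature luminescence read.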

[7] = qHTS assay to identify small molecule agonists of H2AX (AID 1224845; active = well fitted activation curve with a large enough effect in the signal ratio in the repeat runs, not every such curve was filed as active; the % refers to the signal ratio)
Procedure, shortened: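 Wild-type CHO-K1 cells plated overnight, then exposed 3 hr at 37C to compounds at 15 concentrations (0.76% DMSO). Lysed, then HTRF anti-pH2AX(S139)-cryptate/anti-H2AX-d2 detection after 24 hr at room temperature; emissions 665 and 620 nm.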

[8] = qHTS assay to identify small molecule agonists of the hypoxia (HIF-1) signaling pathway (AID 1224846; active = well fitted activation curve with a large enough effect in the signal ratio in the repeat runs, not every such curve was filed as active; the % refers to the signal ratio)
Procedure, shortened: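 A low-serum medium (0.5% dialyzed FBS) holding 2,000 HRE-bla ME-180 cells per well is preincubated for 5 hrs, dosed with compounds by pintool, and kept a further 17 hrs at 37C, 5% CO2 before CCF4-AM FRET detection of beta-lactamase.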

[9] = qHTS assay to identify small molecule agonists of H2AX - cell viability counter screen (AID 1224847; calls by dose curve; also: nearly all actives have a fitted effect of over 30% in size)
Procedure, shortened: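 Read-out: CellTiter-Glo luminescence, 30 min RT. Cells: wild-type CHO-K1, 1000/well, 10% FBS, plated overnight at 37C. Treatment: 15 concentrations, 3 hr, 37C, 0.76% DMSO.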

[10] = molecular target: Nuclear receptor subfamily 1 group I member 3 (Homo sapiens) (UniProt Q14994); test: qHTS assay to identify small molecule antagonists of the constitutive androstane receptor (CAR) signaling pathway (AID 1224838);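 also: HepG2 cells stably expressing hCAR with CYP2B6 luciferase reporter stimulated by CITCO; nearly all actives have a fitted effect of over 40% in size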
Procedure, shortened: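 Cell line: HepG2 double-stable for hCAR and CYP2B6-2.2kb reporter. Agonist: CITCO, 50 nM final. Compounds: 15 concentrations, 24 h, 37 C. Detection: ONE-Glo luminescence.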

[11] = molecular target: Nuclear receptor subfamily 1 group I member 3 (Homo sapiens) (UniProt Q14994); test: qHTS assay to identify small molecule agonists of the constitutive androstane receptor (CAR) signaling pathway (AID 1224839); also: nearly all actives have a fitted effect of over 15% in size;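 as to activation: HepG2 cells stably carrying human CAR and a CYP2B6 luciferase reporter; series mostly up to about 92 µM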
Procedure, shortened: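 In this screen, CAR-driven CYP2B6 promoter activity is measured by luminescence in HepG2-CYP2B6-hCAR cells after 24 h with test compounds and 0.75 uM PK11195 (final concentration).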

[12] = qHTS assay to identify small molecule antagonists of the estrogen related receptor signaling pathway with the pleiotropic PPARgamma coactivator (PGC) from Tox21 10K library (AID 1224841; call rule not given here; also: actives are mostly falling curves and most rising ones were filed inactive; nearly all actives have a fitted effect of over 50% in size)
Procedure, shortened: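 qHTS antagonist format: PGC/ERR cells, 2k/well, compound in DMSO by pin transfer after 6 h attachment, 18 h treatment at 37 C, One-Glo luminescence read at 30 min.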

[13] = qHTS assay to identify small molecule agonists of the estrogen related receptor signaling pathway with the pleiotropic PPARgamma coactivator (PGC) from Tox21 10K library (AID 1224842); also: nearly all actives have a fitted effect of over 15% in size
Procedure, shortened: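 PGC/ERR reporter cells (NTP line) were seeded 2,000 per well, rested 6 h at 37 C/5% CO2, then pin-dosed with compounds in DMSO for 18 h at 37 C; luciferase read by One-Glo luminescence after 30 min at room temperature.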

[14] = qHTS assay to identify small molecule antagonists of the estrogen related receptor (ERR) signaling pathway from Tox21 library (AID 1224848); also: nearly all actives have a fitted effect of over 50% in size
Procedure, shortened: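 Screening used an ERR reporter line supplied by NTP, exposed for 18 h at 37 C to library compounds delivered in DMSO. Signal was luciferase luminescence developed with ONE-Glo at room temperature for 30 min.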

Measured: Potency
Potency is read from the fitted curve at half-maximal effect.

Chain of Luciferin 4-monooxygenase (Photinus pyralis) (P08659 whole entry, looked up): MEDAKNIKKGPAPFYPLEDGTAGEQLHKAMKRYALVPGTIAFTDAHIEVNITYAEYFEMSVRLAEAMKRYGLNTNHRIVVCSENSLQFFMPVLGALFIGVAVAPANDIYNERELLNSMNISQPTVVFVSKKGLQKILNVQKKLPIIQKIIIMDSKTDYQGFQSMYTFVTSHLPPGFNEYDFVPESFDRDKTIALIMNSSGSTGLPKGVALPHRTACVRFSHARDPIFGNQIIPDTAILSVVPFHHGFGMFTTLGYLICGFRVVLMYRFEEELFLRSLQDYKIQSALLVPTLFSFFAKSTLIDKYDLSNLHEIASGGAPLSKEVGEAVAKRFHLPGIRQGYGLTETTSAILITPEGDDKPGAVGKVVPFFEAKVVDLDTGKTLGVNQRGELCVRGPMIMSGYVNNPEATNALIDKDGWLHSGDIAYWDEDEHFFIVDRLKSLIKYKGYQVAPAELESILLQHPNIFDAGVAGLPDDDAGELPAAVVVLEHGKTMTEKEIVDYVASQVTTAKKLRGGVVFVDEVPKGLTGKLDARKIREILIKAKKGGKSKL
Chain of Thyrotropin receptor (Homo sapiens) (P16473 whole entry, looked up): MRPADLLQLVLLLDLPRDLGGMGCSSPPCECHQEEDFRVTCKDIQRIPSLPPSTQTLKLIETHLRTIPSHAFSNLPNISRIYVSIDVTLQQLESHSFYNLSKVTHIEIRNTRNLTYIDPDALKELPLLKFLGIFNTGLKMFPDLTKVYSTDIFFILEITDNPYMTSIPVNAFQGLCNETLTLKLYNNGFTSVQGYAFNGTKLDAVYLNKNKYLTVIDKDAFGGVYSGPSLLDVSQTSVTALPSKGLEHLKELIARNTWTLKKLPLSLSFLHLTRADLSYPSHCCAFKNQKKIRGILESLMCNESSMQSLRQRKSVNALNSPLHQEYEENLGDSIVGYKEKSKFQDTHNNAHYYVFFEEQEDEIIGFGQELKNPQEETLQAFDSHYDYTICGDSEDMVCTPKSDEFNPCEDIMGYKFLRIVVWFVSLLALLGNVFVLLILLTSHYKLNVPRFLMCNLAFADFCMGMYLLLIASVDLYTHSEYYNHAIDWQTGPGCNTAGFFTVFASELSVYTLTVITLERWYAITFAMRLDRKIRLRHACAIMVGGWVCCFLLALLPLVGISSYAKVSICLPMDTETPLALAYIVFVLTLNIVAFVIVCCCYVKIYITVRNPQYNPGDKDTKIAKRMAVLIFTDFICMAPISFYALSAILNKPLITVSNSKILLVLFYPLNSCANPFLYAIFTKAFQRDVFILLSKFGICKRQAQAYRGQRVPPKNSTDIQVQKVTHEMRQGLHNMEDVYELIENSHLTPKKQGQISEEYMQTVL
Chain of Nuclear receptor subfamily 1 group I member 3 (Homo sapiens) (Q14994 whole entry, looked up): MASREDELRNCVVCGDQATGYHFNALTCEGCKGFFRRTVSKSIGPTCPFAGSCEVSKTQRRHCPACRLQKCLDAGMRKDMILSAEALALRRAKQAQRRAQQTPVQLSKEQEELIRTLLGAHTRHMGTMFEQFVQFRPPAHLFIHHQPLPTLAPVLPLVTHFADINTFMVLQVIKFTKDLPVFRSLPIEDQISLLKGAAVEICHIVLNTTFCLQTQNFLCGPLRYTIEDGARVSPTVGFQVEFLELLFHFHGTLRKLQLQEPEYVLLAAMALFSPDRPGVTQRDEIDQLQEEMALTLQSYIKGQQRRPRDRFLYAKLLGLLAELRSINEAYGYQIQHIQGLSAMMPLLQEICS

CN1CCN(C)CC1
inactive: [1] | [2] | [3] | [4] | [5] | [6] | [7] | [8] | [9]

CC/C=C\C/C=C\C/C=C\CCCCCCCC(=O)OC
inactive: [1] | [2] | [3] | [6] | [8]

CCN(CC)c1ccc2c(c1)Oc1cc(N(CC)CC)ccc1C21OC(=O)c2ccccc21
active: [1] 13.8 µM | [2] 8.41 µM | [3] 4.73 µM | [4] 8.41 µM | [9] 15.6 µM
inactive: [10] | [11] | [8]

Clc1ccc2c(Cl)ccnc2c1
inactive: [2] | [3] | [10] | [11] | [4] | [12] | [13] | [5] | [6] | [7] | [8] | [9]

C=C(C)C1CCC(C)CC1O (centres undefined)
inactive: [1] | [3] | [5] | [6] | [7] | [8] | [9]

CN[C@H]1CC[C@@H](c2ccc(Cl)c(Cl)c2)c2ccc(S(N)(=O)=O)cc21
active: [10] 61.1 µM | [4] 61.1 µM | [9] 113 µM | [14] 61.1 µM
inactive: [1] | [11] | [13] | [8]

CCCCCCCCCCCCN1CCCC1=O
inactive: [3] | [10] | [4] | [12] | [13] | [7]
active: [1] 44.8 µM | [11] 54.5 µM

O=C(NCc1ncc(C(F)(F)F)cc1Cl)c1c(Cl)cccc1Cl
active: [8] 15.5 µM
inactive: [1] | [11] | [6] | [7] | [9]

c1ccc2cc3c4ccccc4c4ccccc4c3cc2c1
active: [10] 10.9 µM | [6] 22 µM | [9] 101 µM
inactive: [11] | [4] | [5] | [8]

COc1cc([C@@H]2c3cc4c(cc3[C@@H](O[C@@H]3O[C@@H]5CO[C@@H](C)O[C@H]5[C@H](O)[C@H]3O)[C@H]3COC(=O)[C@H]23)OCO4)cc(OC)c1O
inactive: [1] | [2] | [12]

c1ccc2c(c1)-c1ccc3ccc4cccc5cc-2c1c3c45
inactive: [10] | [5] | [6] | [7] | [9]
active: [1] 11 µM | [11] 11.9 µM

Cc1cc(F)ccc1-c1cc(N2CC[C@@H](O)[C@H]2CO)ncc1N(C)C(=O)C(C)(C)c1cc(C(F)(F)F)cc(C(F)(F)F)c1
inactive: [1] | [3] | [10] | [11] | [5]
active: [6] 24.2 µM | [7] 39.5 µM | [9] 70.2 µM

CCN(CC)c1ccc(N=Nc2ccccc2)cc1
inactive: [10] | [5]
active: [1] 0.502 µM | [11] 13.7 µM | [9] 113 µM

Nc1cccnc1N
inactive: [1] | [10] | [11] | [5] | [6] | [8] | [9]

Nc1ccc(Oc2cccc(Oc3ccc(N)cc3)c2)cc1
inactive: [3] | [11] | [4] | [13] | [5] | [6] | [8]
active: [1] 35.6 µM | [10] 1.37 µM | [12] 8.63 µM | [7] 113 µM | [14] 4.33 µM

CC(Cc1ccc(O)c(O)c1)C(C)Cc1ccc(O)c(O)c1 (centres undefined)
active: [1] 71 µM
inactive: [2] | [10] | [13] | [5] | [6]

CCOC=C(C(=O)OCC)C(=O)OCC
inactive: [1] | [3] | [10] | [11] | [5] | [6] | [7] | [8] | [9]

CN1CC[C@H](c2c(O)cc(O)c3c(=O)cc(-c4ccccc4Cl)oc23)[C@H](O)C1
inactive: [11] | [12] | [6] | [7] | [14]
active: [10] 0.596 µM | [13] 0.531 µM

CCOc1ccc([N+](=O)[O-])cc1
inactive: [3] | [4] | [6] | [7] | [8] | [9]

NC(=O)C1CO1 (centres undefined)
inactive: [1] | [3] | [5] | [6] | [7] | [8] | [9]

CC(C)C(=O)C(C)C
inactive: [1] | [3] | [10] | [11] | [4] | [12] | [13] | [5] | [6] | [7] | [8] | [9] | [14]

CCOC(=O)OC(=O)OCC
inactive: [1] | [3] | [10] | [11] | [4] | [5] | [6] | [7] | [8] | [9]

CCCCCCCC/C=C\CCCCCCCC(=O)N(CCO)CCO
inactive: [1] | [4] | [7]
active: [9] 113 µM

Oc1ccc(Cl)cc1C1CCCC1
active: [9] 56.6 µM
inactive: [1] | [3] | [10] | [4] | [12] | [13] | [7]

O=C(Nc1ccccc1)c1cc(Cl)ccc1O
inactive: [13] | [5] | [6] | [7]
active: [1] 3.99 µM | [9] 25.3 µM

CC(C)(c1ccc(Oc2ccc(N)cc2)cc1)c1ccc(Oc2ccc(N)cc2)cc1
active: [1] 22.4 µM | [5] 27.3 µM | [6] 24.5 µM | [9] 80 µM
inactive: [10]

Cc1cccc(C)c1C
inactive: [1] | [10] | [11] | [4] | [5] | [6] | [7] | [8] | [9]

c1ccc(C[P+](c2ccccc2)(c2ccccc2)c2ccccc2)cc1
active: [2] 30.6 µM | [12] 3.44 µM | [9] 101 µM | [14] 1.72 µM
inactive: [1] | [11] | [13] | [6] | [7]

O=C1CCC/C=C\CCCCCCCCCC1
active: [11] 27.3 µM
inactive: [1] | [3] | [10] | [4] | [9]

O=C1OC2(c3ccccc31)c1ccc(O)c(Br)c1Oc1c2ccc(O)c1Br
inactive: [3] | [10] | [11] | [12] | [13] | [6] | [9]
active: [1] 35.6 µM

Oc1cccc2c(O)cccc12
active: [11] 30.6 µM | [12] 2.73 µM
inactive: [10] | [13] | [5] | [14]

CS(=O)(=O)c1ccc([C@@H](CC2CCCC2)C(=O)Nc2cnccn2)cc1Cl
active: [9] 101 µM

Cc1c(Cl)c(=O)oc2cc(O)ccc12
inactive: [1] | [10] | [5] | [6] | [9]

Nc1cc([N+](=O)[O-])cc(Cl)c1O
inactive: [1] | [10] | [11] | [4] | [6] | [8] | [9]

Cc1c[nH]c(=O)[nH]c1=O
inactive: [1] | [3] | [4] | [12] | [13] | [5] | [6] | [7] | [8] | [9]

Clc1nc(C(Cl)(Cl)Cl)c(Cl)c(Cl)c1Cl
active: [10] 54.5 µM | [6] 4.9 µM
inactive: [1] | [3] | [11] | [13] | [9]

CC(C)=NNC(N)=S
inactive: [1] | [2] | [4] | [6] | [8] | [9]

NC(=O)c1ccccc1Cl
inactive: [1] | [10] | [11] | [4] | [13] | [6] | [7] | [8] | [9]

CC(=O)Nc1ccc(N=Nc2cc(C)ccc2O)cc1
inactive: [3] | [10] | [6] | [7] | [14]
active: [1] 3.17 µM | [13] 4.33 µM

CC1=CC[C@@H](C(C)(C)O)CC1
inactive: [1] | [4] | [5] | [6] | [7] | [8] | [9]

O=S(=O)(c1ccc(OCc2ccccc2)cc1)c1ccccc1O
inactive: [1] | [3] | [10] | [11] | [4] | [13] | [5] | [6] | [7]
active: [9] 45 µM

CSc1ccc(O)cc1C
active: [7] 113 µM
inactive: [1] | [10] | [4] | [12] | [13] | [9] | [14]

C=C1C(CCl)(CCl)C2(Cl)C(Cl)C(Cl)C1(Cl)C2(Cl)Cl (centres undefined)
inactive: [1] | [3] | [10] | [13]
active: [11] 8.53 µM | [12] 60.4 µM | [5] 17 µM | [6] 24.3 µM | [7] 99.6 µM | [9] 99.6 µM | [14] 60.4 µM
